# Source: PubChem BioAssay (National Center for Advancing Translational Sciences (NCATS))
# POLI inh: qHTS for Inhibitors of Polymerase Iota; Pol iota fluorescent replication assay, 10 min; Potency, µM (highest dose often 115 µM), without a hit: top-dose activity, negative = inhibition, actives largely listed as inhibitors; DNA polymerase iota (Homo sapiens), Q9UNA4; AID 588590, 2011; 1% of 390,000 active; note: potency is the fitted concentration of half-maximal effect
#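 Fluorescent replication assay read twice, at 0 min and 10 min after adding 50 nM (final) substrate. Enzyme (10 nM) and compounds were first incubated 15 min at room temperature; enzyme-free buffer wells were negative controls.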
# POLH inh: qHTS for Inhibitors of Polymerase Eta; DNA polymerase eta (Homo sapiens), Q9Y253; recombinant Pol eta, fluorescent DNA replication assay; Potency, µM (series often up to 114 µM), without a hit: at the top dose activity change, negative = inhibition, hits mostly inhibitors; 1.2% of 390,000 active; AID 588591, 2011; note: potency is the fitted concentration of half-maximal effect; % is set by controls: 0 for no effect and ±100 for the full control effect
#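 Fluorescent replication assay: 50 nM final substrate added after a 15 min room-temperature compound preincubation with 10 nM enzyme. Signal taken at 0 min and again at 10 min.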
# WRN helicase inh: qHTS for Inhibitors of WRN Helicase. Potency, µM (titrated, usually from 114 µM), inactives show at the highest dose activity change, negative = inhibition, most hits filed as inhibitors. WRN helicase unwinding, fluorescent forked duplex, kinetic. 0.46% of 360,000 active. Bifunctional 3'-5' exonuclease/ATP-dependent helicase WRN (Homo sapiens), Q14191; note: potency is the fitted concentration of half-maximal effect; % is set by controls: 0 for no effect and ±100 for the full control effect; nearly all actives have a fitted effect of over 55% in size
# Target sequence (Q14191 whole entry, looked up): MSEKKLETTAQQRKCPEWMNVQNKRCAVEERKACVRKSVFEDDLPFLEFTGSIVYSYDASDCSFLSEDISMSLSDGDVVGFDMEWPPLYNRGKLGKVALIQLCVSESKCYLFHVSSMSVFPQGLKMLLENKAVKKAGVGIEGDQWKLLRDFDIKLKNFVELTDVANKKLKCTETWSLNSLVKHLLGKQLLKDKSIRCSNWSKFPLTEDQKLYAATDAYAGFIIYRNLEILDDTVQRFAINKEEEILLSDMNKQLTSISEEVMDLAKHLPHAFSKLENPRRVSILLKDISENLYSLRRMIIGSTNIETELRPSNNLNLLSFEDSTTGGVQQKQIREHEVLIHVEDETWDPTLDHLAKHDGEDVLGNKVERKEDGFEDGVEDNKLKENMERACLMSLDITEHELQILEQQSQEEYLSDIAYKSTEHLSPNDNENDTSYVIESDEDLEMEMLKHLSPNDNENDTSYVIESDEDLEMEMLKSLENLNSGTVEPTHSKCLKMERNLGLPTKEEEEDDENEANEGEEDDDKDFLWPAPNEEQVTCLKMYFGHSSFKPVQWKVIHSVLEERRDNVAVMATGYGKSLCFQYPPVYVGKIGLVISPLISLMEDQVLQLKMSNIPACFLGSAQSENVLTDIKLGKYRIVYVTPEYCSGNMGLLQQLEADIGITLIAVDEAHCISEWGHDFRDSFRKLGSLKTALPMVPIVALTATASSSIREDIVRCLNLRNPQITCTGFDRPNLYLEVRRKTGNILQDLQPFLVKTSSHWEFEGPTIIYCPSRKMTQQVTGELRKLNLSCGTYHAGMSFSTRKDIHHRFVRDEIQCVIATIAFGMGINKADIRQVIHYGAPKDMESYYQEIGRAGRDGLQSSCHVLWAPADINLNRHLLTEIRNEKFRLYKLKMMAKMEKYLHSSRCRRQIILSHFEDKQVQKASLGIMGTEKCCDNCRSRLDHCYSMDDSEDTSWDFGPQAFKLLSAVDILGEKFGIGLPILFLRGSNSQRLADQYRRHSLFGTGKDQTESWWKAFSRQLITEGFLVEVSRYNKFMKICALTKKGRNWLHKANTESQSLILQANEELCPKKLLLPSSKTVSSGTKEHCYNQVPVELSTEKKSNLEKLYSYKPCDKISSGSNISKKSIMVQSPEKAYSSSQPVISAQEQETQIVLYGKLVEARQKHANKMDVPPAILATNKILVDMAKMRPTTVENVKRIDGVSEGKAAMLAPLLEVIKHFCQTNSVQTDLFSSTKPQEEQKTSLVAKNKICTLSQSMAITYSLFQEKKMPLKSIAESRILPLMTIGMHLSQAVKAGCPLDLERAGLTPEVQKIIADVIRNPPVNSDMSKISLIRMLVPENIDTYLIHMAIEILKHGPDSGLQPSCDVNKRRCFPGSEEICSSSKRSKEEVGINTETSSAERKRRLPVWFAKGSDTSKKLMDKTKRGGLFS
#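 Screening of the MLSMR collection measured strand separation of a quenched forked DNA duplex (100 nM) by 20 nM WRN with 2 mM ATP, all final. Compounds were preincubated with enzyme 15 min at room temperature.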
# POLK inh: qHTS for Inhibitors of Polymerase Kappa | DNA polymerase kappa (Homo sapiens), Q9UBT6 | purified Pol kappa, fluorescent DNA synthesis assay, 10 min | Potency, µM (top dose mostly 107 µM), for inactives: top-dose activity, negative = inhibition, usual class: inhibitors | 0.53% of 400,000 active | AID 588579, 2011; note: potency is the fitted concentration of half-maximal effect; % is set by controls: 0 for no effect and ±100 for the full control effect
#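 Fluorescent qHTS in 1536-well format: enzyme (10 nM) and compound sat 15 min at room temperature before 50 nM substrate (final) was added. Signal taken at 0 and 10 min; no-enzyme buffer wells were negative controls.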
# POLB inh: qHTS Assay for Inhibitors of DNA Polymerase Beta. P06746. Potency, µM (top dose mostly 114 µM), for the others: at the top dose activity change, negative = inhibition, usual class: inhibitors. Pol beta primer extension/strand displacement, fluorescence kinetic. 1.3% of 340,000 active; note: potency is the fitted concentration of half-maximal effect; % is set by controls: 0 for no effect and ±100 for the full control effect
#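 Values derive from four-parameter Hill fits of normalized kinetic data: reads at 0 and 10 min following addition of 50 nM substrate to 10 nM Pol beta preincubated 15 min with compound.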
# PI5P4K alpha inh: qHTS for Inhibitors of phosphatidylinositol 5-phosphate 4-kinase (PI5P4K); Phosphatidylinositol 5-phosphate 4-kinase type-2 alpha (Homo sapiens), P48426; PI5P4Kalpha enzyme, ADP-Glo luminescence, 60 min; active compounds read low; max response, %; 1.2% of 330,000 active; AID 652105, 2013; active = max response of -50% or lower; inconclusive = between -30% and -50%; inactive = -30% or higher; note: value at the top dose of about 77 µM; % is set by controls: 0 for no effect and ±100 for the full control effect
#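 Luminescence from ADP-Glo served as readout of PI5P4Kalpha activity in a qHTS format. Reaction: enzyme, substrate, compound, ATP at 5 microM final, 60 min at RT.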
# * marks the source's active call; other numbers are inactive results; ? = inconclusive; . = no result given; [ ] = another dose, or the depositor's remark. The list is not random: actives were taken first. Their share in the collection is about 2.8%. Unless noted, calls come from the whole dose curve; as a rule, active = well fitted curve in the direction sought with a large enough effect; inconclusive = small, poorly fitted or top-dose-only effect, or another doubt; inactive = no such curve, though single readings can be large; an effect the other way counts as inactive or inconclusive.
SMILES,POLI inh,POLH inh,WRN helicase inh,POLK inh,POLB inh,PI5P4K alpha inh
COc1ccc(-n2nc3c(N4CCCC(C(=O)NCc5ccccc5C)C4)nnc(C)c3c2C)cc1 (centres undefined),?,-4.6%,.,-12.6%,?,.
CSc1nsc2nc(=O)c(/C=C3\C=Nc4ccccc43)c(N)n12,-20.2%,?,-17.7%,-0.1%,-1.9%,-56.5*
O=C(Nc1ccc(Cl)cc1)c1cc2c(-c3ccccc3)nn(-c3ccccc3)c2s1,-9.6%,-14.1%,.,-9.6%,11.4%,.
O=C(NCc1ccco1)c1cc2ccccc2c(=O)o1,?,?,-18.0%,?,44.7µM*,?
CC1=C(C(=O)Nc2cccc(C)c2C)C2(CCCCC2)OC1=O,16.5%,.,.,-3.6%,45.3%,.
COC(=O)c1ccccc1NC(=O)c1c(NC(=O)c2ccco2)sc2c1CCC(C(C)(C)C)C2 (centres undefined),-1.1%,-7.6%,.,-7.2%,?,.
CC(C)[C@H](NC(=O)[C@H](CCC(N)=O)NC(=O)CNC(=O)[C@@H]1CCCN1C(=O)[C@H](Cc1ccc(O)cc1)NC(=O)CN)C(=O)O,.,.,.,-4.9%[60.1 µM],.,.
COc1ccc(Nc2c3ccccc3nc3ccccc23)cc1,?,-0.9%,?,-19.5%,?,3.7
CC(=NNC(=O)c1ccc(NS(=O)(=O)c2ccc(Br)cc2)cc1)c1cccnc1,72.2%,-9.7%,-25.6%,-0.9%,.,-52.6*
Cc1ccc(CNC(=O)CN2c3cccc4cccc(c34)S2(=O)=O)cc1,63.1%,-17.8%,1.3%,5.8%,.,-21.3
CCOc1ccc(CCNC(=O)c2cc3c(-c4ccccc4F)nn(C)c3s2)cc1OCC,7.9%,-23.3%,.,-4.9%,-5.2%,.
Cc1ccc(-c2cn(CCN)c(-c3ccncc3)n2)cc1,31.6µM*,-1.1%,-2.9%[11.6 µM],-17.3%,.,6.9
Cc1cccc(-c2nc(SCC(=O)Nc3cccc(C(F)(F)F)c3)n3[nH]c(=O)cc3n2)c1,?,-19.5%,.,-26.4%,39.8µM*,.
COc1ccc2[nH]c3c(NCCC4=CCCCC4)ncnc3c2c1,-2.1%,?,-20.0%,-3.3%,?,-61.1*
c1ccc(-c2ccc(-c3csc4ncnc(Sc5nnnn5-c5ccccc5)c34)cc2)cc1,6.3%,.,.,7.9%,.,.
COc1ccccc1OCCSc1nc2ccccc2n1CCC(=O)O,17.9%,-5.3%,6.7%,-0.9%,-8.4%,1.3
O=C(CSc1nc(=O)n2ccccc2n1)NCc1ccc2c(c1)OCO2,15.7%,-16.5%,-12.3%,5.4%,.,4.9
CCc1ccc(OCc2nc(-c3ccc(-n4cccc4)cc3)no2)cc1,-5.1%,.,.,6.7%,22.4%,.
O=C(/C=C/c1ccco1)NC(=S)Nc1cc(-c2nc3ccccc3s2)ccc1Cl,?,22.4µM*,?,-22.7%,-2.7%,-56.3*
CCCCCCCCCC[N+](C)(C)CC/C=C1/c2ccccc2Sc2ccc(Cl)cc21,55.6%,-17.0%,-11.7%,-2.3%,39.8µM*,19.4
O=c1cc[nH]c2c1ccc1c(=O)cc[nH]c12,?,28.2µM*,-3.8%[11.6 µM],?,-23.4%,?
Nc1c(C=C2C=CC(=O)C=C2)c(=O)nc2snc(SCc3ccccc3)n12,?,?,-7.4%,-4.4%,?,-51.2*
Cc1cc(C)c2nc3s/c(=C/c4ccccc4)c(=O)n3c2c1,.,.,.,.,-1.3%,.
O=C(O)/C(=C\c1ccccc1OC(F)F)c1ccc(-c2ccccc2)cc1,61.4%,-28.9%,-25.0%,-29.9%,56.2µM*,0.0
CCOc1ccc(C(=O)Nc2ccc(N3CCN(C)CC3)cc2)cc1Br,37.5%,4.0%,-27.3%,-1.4%,0.5%,-7.6
COc1cc(/C=N/NC(=O)CCn2c3ccccc3c3ccccc32)ccc1O,-12.3%,1.4%,-25.2%,-6.9%,?,.
